# High-throughput results as filed in PubChem BioAssay.
# The list is not random: actives were taken first. Their share in the collection is about 5.4%.
# APOBEC3G inh: APOBEC3G DNA deaminase inhibitors, primary screen, biochemical, fluorescence, single-stranded DNA substrate, uHTS; DNA dC->dU-editing enzyme APOBEC-3G (Homo sapiens), Q9HC16; recombinant A3G, ssDNA deamination FAM/TAMRA fluorescence; inhibition, % at 20 µM; 0.28% of 330,000 active;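 active means inhibition of at least 40% at 20 µM, with no more than 30% in the related APOBEC3A deaminase screen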;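 further: plate controls were DMSO wells with A3G for no effect and wells lacking A3G enzyme for full effect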
# Target sequence (Q9HC16 whole entry, looked up): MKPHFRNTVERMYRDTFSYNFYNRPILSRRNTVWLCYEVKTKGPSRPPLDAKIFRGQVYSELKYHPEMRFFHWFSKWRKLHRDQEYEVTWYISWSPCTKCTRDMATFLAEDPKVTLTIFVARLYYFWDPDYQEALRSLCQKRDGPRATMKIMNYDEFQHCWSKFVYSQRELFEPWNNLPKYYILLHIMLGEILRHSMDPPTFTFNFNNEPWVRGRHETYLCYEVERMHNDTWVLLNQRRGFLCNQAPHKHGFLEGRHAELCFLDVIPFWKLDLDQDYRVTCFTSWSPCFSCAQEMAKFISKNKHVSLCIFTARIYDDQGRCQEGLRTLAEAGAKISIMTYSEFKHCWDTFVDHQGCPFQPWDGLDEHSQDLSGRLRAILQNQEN
# rCAG binder: binders of r(CAG) RNA repeats, primary screen, biochemical, fluorescence; r(CAG) RNA repeat, TO-PRO-1 dye displacement fluorescence; 1.3% of 370,000 active; AID 651821, 2012; inhibition, % at 3 µM;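 active means inhibition above the plate cutoff, the mean of all test compounds on that plate plus 3 SD, cut at about 35% in these data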;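 further: 0% = DMSO alone and 100% = 100 µM mitoxantrone as full dye displacement; higher means more dye released from RNA so lower well fluorescence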
# ALR H2O2 inh: inhibitors of human ALR sulfhydryl oxidase, primary screen, biochemical, H2O2 detection, HRP-luminol luminescence, single point. purified ALR, DTT oxidation. inhibition, % (concentration not given with the values). AID 485317, 2010. 3.8% of 290,000 active. FAD-linked sulfhydryl oxidase ALR (Homo sapiens), P55789;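 active means mean replicate inhibition above about 79%, with every replicate also reaching it, limit read from the data; inconclusive means only one of the two criteria met; inactive means mean below limit and not every replicate reaching it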
# aDG glyco act: activators of alpha-DG glycosylation, primary screen, uHTS, Pro5-aDG cells, AlphaScreen; alpha-DG glycosylation AlphaScreen (IIH6); 0% Pro5, 100% B10-LARGE cell signal; activation, % at 10 µM; 0.22% of 360,000 active; AID 624168, 2012;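 active means activation of at least 8% versus controls, or a plate z-score of at least 8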;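 further: Pro5 are CHO cells carrying HIG-tagged alpha-DG that lacks glycosylation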
# A3A deaminase: APOBEC3A ssDNA deaminase inhibitors, primary screen, selectivity assay for APOBEC3G inhibitor project, biochemical, FAM/TAMRA oligo cleavage fluorescence; 0.41% of 330,000 active; recombinant A3A, FAM/TAMRA ssDNA deamination fluorescence; DNA dC->dU-editing enzyme APOBEC-3A (Homo sapiens), P31941; inhibition, % at 20 µM;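 active means at least 40% inhibition at 20 µM here, with at most 30% in a related deaminase screen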;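 further: plate controls were A3A with DMSO for no effect and wells lacking A3A enzyme for full effect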
# Target sequence (P31941 whole entry, looked up): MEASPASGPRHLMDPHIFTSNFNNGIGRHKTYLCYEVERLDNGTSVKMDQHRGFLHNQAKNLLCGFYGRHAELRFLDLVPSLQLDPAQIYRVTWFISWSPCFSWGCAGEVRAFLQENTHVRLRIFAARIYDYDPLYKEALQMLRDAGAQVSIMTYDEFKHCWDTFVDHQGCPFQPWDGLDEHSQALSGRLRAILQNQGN
# PHOSPHO1 inh: PubChem AID 1565. Phosphoethanolamine/phosphocholine phosphatase (Homo sapiens), Q8TCT1. recombinant PHOSPHO1, absorbance phosphatase assay. inhibition, % at 13.3 µM. 1.1% of 290,000 active; in the data active means inhibition above about 60%
# aDG conf: alpha-DG glycosylation enhancers, retest, confirmation, single concentration, Pro5-aDG cells. 17% of 600 active. IIH6 AlphaLISA; scaled to LARGE-overexpressing B10 cells as 100%. activation, % at 10 µM (by protocol). shares compounds with aDG glyco act;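 active means activation of at least 7% in one or more replicates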;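 further: cells exposed to compound for two days before detection; 0% = DMSO-treated Pro5 cells and 100% = DMSO-treated B10-LARGE cells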
# Numbers without * were called inactive; ? = inconclusive; nt = no result shown; ! = not confirmed by another sample.
SMILES,APOBEC3G inh,rCAG binder,ALR H2O2 inh,aDG glyco act,A3A deaminase,PHOSPHO1 inh,aDG conf
N=c1n(CCN2CCOCC2)c2ccccc2n1CC(=O)c1ccc(Cl)c(Cl)c1,-13,3,3,7.7*,-3,-12,6.6*
Cc1nnc(SCc2ccccn2)n(N)c1=O,-2,-1,4,3.5*,-1,0,0
CC1=C(C(=O)N(C(C)C)C(C)C)CC(CC(=O)NCc2cccs2)C(=O)N1Cc1ccc(C(C)(C)C)cc1 (configuration not stated),nt,0,nt,1,nt,nt,nt
Cc1cc2ncc(S(=O)(=O)c3ccccc3)c(N)n2n1,-3,-3,-11,6.3*,1,0,1
CC(=O)Nc1cccc(C(=O)Nc2ccccc2C(=O)O)c1,0,6,0,0,2,-8,nt
CCN(CC)c1ncnc2c1ncn2[C@H]1CN(C2CCCC2)C[C@@H](CO)O1,nt,-2,nt,1,nt,nt,nt
Brc1ccc(CNc2ccc3ncccc3c2)cc1,-7,3,-127,2.8*,-7,15,0
O=C(c1ccccc1)N1CC[C@H]2[C@H](CCCN2Cc2cc(F)cc(F)c2)C1,nt,-1,nt,nt,nt,nt,nt
Fc1ccc(SCCc2ccncc2)cc1,-6,-5,-3,0,0,33,nt
CCCN1CCS(=O)(=O)N(Cc2cn(Cc3ccc(OC)cc3)nn2)C(C(=O)OC)C1 (configuration not stated),nt,1,nt,nt,nt,nt,nt
COc1ccccc1CN=Cc1[nH]c2ccc(Br)c(Cl)c2c1O,-5,11,0,5.8*,-2,8,1
CCOC(=O)C1=C(C)OC(N)=C(C#N)C1c1ccc(OC)c(C)c1OC (configuration not stated),-3,2,-1,9.7*,1,-3,0
Cc1nc(NC(C)c2ccccc2)c2oc3ccccc3c2n1 (configuration not stated),-5,3,-1,6.7*,-2,8,0
CCN(CC)CCCN(C(=O)c1ccccc1F)c1nc(-c2ccc(OC)cc2)cs1,-5,2,-8,4.0*,-2,nt,2
O=[N+]([O-])c1cnccc1-n1nnc2ccccc21,nt,1,nt,0,nt,nt,nt
Cc1ccc(S(=O)(=O)N[C@H](C(=O)OCC(=O)NC(=O)c2cccn2C)C(C)C)cc1,nt,6,nt,3.6*,nt,nt,1
COC(=O)[C@@H](CC(C)C)NS(=O)(=O)N(Cc1ccccc1)[C@@H](CC(C)C)C(=O)OC,-6,-11,-4,0,-1,nt,nt
CC(=O)C(Sc1ccc2nnc(-c3ccc(C)cc3)n2n1)C(C)=O,-10,6,3,0,-11,-2,nt
C/C(=N/Nc1nc(C)cc(C)n1)c1ccc(Br)cc1,-6,-7,1,2.2*,-6,3,2
O=C(CSc1cccs1)Nc1ccc(Cl)cc1,-3,-3,-6,3.1*,-2,32,-1
CCOC1=C2CN(S(=O)(=O)c3ccc(C)cc3)[C@H](c3ccccc3)C[C@@H]2N(S(=O)(=O)c2ccc(C)cc2)[C@H](c2ccccc2)C1,nt,2,nt,6.8*,nt,nt,-1
CC(C)(C)c1ccc(-n2ncc3c2CCCC3NC(=O)C2(C(N)=O)CC2)cc1 (configuration not stated),-10,-9,nt,9.6*,-6,24,2
CC(C)COC(=O)N(C)C[C@@H]1OCc2cnnn2CCCC(=O)N([C@H](C)CO)C[C@@H]1C,nt,-1,nt,7.2*,nt,nt,0
Cc1ccccc1-c1cccc([C@@H]2C[C@H]3[C@H](CON3C)CN2S(=O)(=O)c2ccccc2C)c1,nt,4,nt,6.0*,nt,nt,0
c1ccc2c(-c3cc(C4CCNCC4)[nH]n3)cccc2c1,-7,1,6,14*,-6,33,6.4*
SMILES,APOBEC3G inh,rCAG binder,ALR H2O2 inh,aDG glyco act,A3A deaminase,PHOSPHO1 inh,aDG conf
C[C@@H]1CN([C@@H](C)CO)C(=O)CCCn2nncc2CO[C@H]1CN(C)Cc1ccccc1,nt,0,nt,0,nt,nt,nt
O=C(NCCc1c[nH]c2ccccc12)c1ccccc1,13,-2,nt,0,-2,29,nt
O=C1c2ccccc2C(Nc2ccc(S(=O)(=O)N3CCOCC3)cc2)N1c1cccnc1 (configuration not stated),2,4,nt,10*,-1,-4,0
Brc1ccc2ncnc(NCc3ccccc3)c2c1,-2,-1,nt,8.2*,-1,6,3.4*
Cc1onc(C(=O)Nc2cccnc2Cl)c1[N+](=O)[O-],-6,-3,-3,0,-2,18,nt
CCOC(=O)CN(C(=O)CSc1nnc(CNc2ccc(F)cc2)n1CC)c1ccc(F)cc1,-7,-8,21,5.2*,-3,-29,0
CN(CC(=O)Nc1cccc(F)c1)C(=O)c1cccc(S(=O)(=O)N2CCN(c3ccccc3)CC2)c1,-4,8,6,8.0*,1,-7,-1
COCCNc1nc(NCCOc2ccccc2)c2sc(-c3ccccc3)cc2n1,nt,5,nt,7.6*,nt,nt,6.9*
CCCCOP(=O)(OCCCC)C1(NS(=O)(=O)c2ccccc2)C=CC(=O)c2ccccc21 (configuration not stated),-1,9,53,5.9*,9,21,1
COc1ccc(S[C@]2(C(=O)N3CCN(C(C)=O)CC3)CC(=O)N(S(=O)(=O)c3ccc(F)cc3)[C@@H]2c2ccc(OC)cc2)cc1,nt,9,nt,nt,nt,nt,nt
COc1ccc(S(=O)(=O)Nc2ccc(S(=O)(=O)N3CCCC3)cc2)cc1,-4,14,-2,0,-2,-5,nt
O=C(NCC[C@@H]1CC[C@@H](NS(=O)(=O)c2ccccc2)[C@@H](CO)O1)c1cc(Cl)cc(Cl)c1,nt,3,nt,7.7*,nt,nt,0
CCCCn1nnc(NC(=O)c2sc3cc(Cl)ccc3c2Cl)n1,2,3,-10,0,1,4,nt
O=C(CN1C(=O)c2cccc3cccc1c23)Nc1ccc(S(=O)(=O)N2CCOCC2)cc1,-7,7,-9,0,-3,-9,nt
CCC1CCCN1Cn1cnc2c([nH]c3ccc(OC)cc32)c1=O (configuration not stated),-1,-1,-6,3.8*,5,3,1
CCOc1ccc(-n2c(Cc3cc(=O)[nH]c(=O)[nH]3)nnc2SC(C)C)cc1,-6,-5,1,0,-2,48,nt
C=CCN1[C@H](C#N)[C@@H](c2ccc(C#Cc3cccnc3)cc2)[C@H]1CO,nt,4,nt,nt,nt,nt,nt
